Source: PubChem (National Center for Advancing Translational Sciences (NCATS))
Sampled rows, rich in hits. Any-hit rate of the full collection: about 7.4%.
SNCA viab count = counter-screen for SNCA expression inhibitors: cell viability. HEK-293-SNCA-luc viability, GF-AFC fluorescence, 24 h. Potency, µM (top dose mostly 57.1 µM), for the others: at the top dose activity change, negative = cytotoxicity, usual class: cytotoxic. 0.12% of 150,000 active;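 further: 0% = DMSO-treated cells and -100% = medium-only wells without cells; nearly all actives have a fitted effect of over 30% in size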
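HEK-293-SNCA-luc cells (1500/well) plated 24 h, then exposed 24 h to a dilution series; GF-AFC added 30 min at 37C, fluorescence 405/540 nm; normalised to medium-only and DMSO wells, Hill fit.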
3T3 cytotox = NIH 3T3 cell cytotoxicity. NIH 3T3 viability, CellTiter-Glo ATP luminescence, 48-72 h. Potency, µM (top dose mostly 96.7 µM), inactives show top-dose activity change, negative = cytotoxicity, most hits filed as inhibitors. 4.3% of 94,000 active; further: on the % scale 0 is the no-effect control and ±100 the full control effect; nearly all actives have a fitted effect of over 55% in size
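Cells were seeded at 400 per well, treated with pin-transferred compound, and kept 48 or 72 hr at 37 °C before CellTiter-Glo addition and luminescence imaging of cellular ATP.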
SNCA expr inhib = reduces expression of the alpha-synuclein gene; AID 1671194; Potency, µM (top dose mostly 57.2 µM), for the others: top-dose activity change, negative = inhibition, most hits filed as inhibitors; 0.17% of 140,000 active; HEK-293 SNCA-luciferase knock-in, luminescence, 24 h;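 further: plate controls were DMSO cells for no effect and cell-free wells for full effect; nearly all actives have a fitted effect of over 45% in size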
hNpr1 antagonist = human Npr1 receptor antagonism | P16066 | HEK293 hNpr1 GloSensor cGMP, ANP-stimulated luminescence | Potency, µM (doses to about 46.3 µM), for the others: top-dose activity change, negative = inhibition, most hits filed as inhibitors | 1.6% of 76,000 active; calls by dose curve; further: on the % scale 0 is the no-effect control and ±100 the full control effect; nearly all actives have a fitted effect of over 60% in size
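HEK293 cells stably expressing human Npr1 and cGMP GloSensor pGS-40F, loaded 2 h with 2% GloSensor reagent, given compound 30 min at room temperature. Luminescence read before and 20 min after 0.1 nM hNppA.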
HEK293 tox = HEK 293 cell cytotoxicity; HEK 293 viability, ATP luminescence (CellTiter-Glo), 48-72 h; Potency, µM (titrated, usually from 115 µM), for inactives: at the highest dose activity change, negative = cytotoxicity, hits mostly inhibitors; 6.6% of 94,000 active; further: on the % scale 0 is the no-effect control and ±100 the full control effect; nearly all actives have a fitted effect of over 60% in size
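qHTS cytotoxicity; HEK 293, 250 cells/well; compound pinned; 48 or 72 hr, 37 degree Celsius, 5% CO2, 95% humidity; CellTiter-Glo, 10 min RT; luminescence (ATP).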
Luciferase inh = blocks purified firefly luciferase enzyme activity | P08659 | purified P. pyralis luciferase, luminescence, biochemical | Potency, µM (series often up to 115 µM), actives largely listed as inhibitors | 2.5% of 76,000 active; further: on the % scale 0 is the no-effect control and ±100 the full control effect; nearly all actives have a fitted effect of over 65% in size
Target sequence (P08659 whole entry, looked up): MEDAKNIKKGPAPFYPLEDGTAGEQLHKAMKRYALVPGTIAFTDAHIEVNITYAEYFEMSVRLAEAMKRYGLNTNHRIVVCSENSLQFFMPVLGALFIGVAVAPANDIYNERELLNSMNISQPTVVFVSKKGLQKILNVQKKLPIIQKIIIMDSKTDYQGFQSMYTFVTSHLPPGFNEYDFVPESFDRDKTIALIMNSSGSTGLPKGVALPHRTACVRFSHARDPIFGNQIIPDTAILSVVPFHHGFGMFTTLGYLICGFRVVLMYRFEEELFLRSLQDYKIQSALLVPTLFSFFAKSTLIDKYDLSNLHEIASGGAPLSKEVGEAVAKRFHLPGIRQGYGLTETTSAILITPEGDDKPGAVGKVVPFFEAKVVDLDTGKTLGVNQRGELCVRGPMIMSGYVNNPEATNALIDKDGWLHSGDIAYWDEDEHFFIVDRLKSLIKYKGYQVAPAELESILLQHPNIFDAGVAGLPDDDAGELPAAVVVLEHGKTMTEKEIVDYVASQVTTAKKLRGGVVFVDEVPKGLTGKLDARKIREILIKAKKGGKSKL
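Purified 10nM P. pyralis luciferase with 10uM D-luciferin and 10uM ATP in 50mM Tris acetate pH 7.5, 10mM Mg acetate, 0.01% Tween-20, 0.05% BSA. qHTS titration; luminescence read by CCD imager.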
NPR1 antag cnf = confirmation of human Npr1 natriuretic peptide receptor antagonists | shares compounds with hNpr1 antagonist | HEK293 hNpr1 cGMP GloSensor luminescence, ANP-stimulated | Potency, µM (highest dose often 57.6 µM), without a hit: top-dose activity change, negative = inhibition, hits mostly inhibitors | 76% of 1,400 active | AID 1347044; calls by dose curve; further: nearly all actives have a fitted effect of over 70% in size
NPR2 antag = antagonizes human Npr2, subtype selectivity check; shares compounds with hNpr1 antagonist; HEK293 hNpr2 GloSensor cGMP luminescence, CNP-stimulated; Potency, µM (titrated, usually from 57.6 µM), for inactives: top-dose activity change, negative = inhibition, hits mostly inhibitors; 67% of 1,400 active; AID 1347046; calls by dose curve; further: nearly all actives have a fitted effect of over 70% in size
FLuc inh counter = FLuc enzyme inhibition, Npr1 counter-screen; purified FLuc enzyme, luminescence, Km substrate; shares compounds with hNpr1 antagonist; Potency, µM (doses to about 57.6 µM), for the others: top-dose activity change, negative = inhibition, hits mostly inhibitors; 0.7% of 1,400 active; AID 1347047; further: 0% is about no effect
GloSensor cGMP = control cell line activity, Npr1 antagonist counter-screen; 69% of 1,400 active; AID 1347051; HEK293 GloSensor cGMP, SNP-stimulated, luminescence; Potency, µM (series often up to 57.6 µM), for the others: top-dose activity change, negative = inhibition, most hits filed as inhibitors; shares compounds with hNpr1 antagonist; calls by dose curve; further: on the % scale 0 is the no-effect control and ±100 the full control effect; nearly all actives have a fitted effect of over 70% in size
* marks the source's active call; other numbers are inactive results; i = inactive; ? = inconclusive; . = no result given; [ ] = remark or other dose. Unless noted, the call rests on the fitted dose curve; in most records, active means well fitted curve in the direction sought with a large enough effect; inconclusive means small, poorly fitted or top-dose-only effect, or another doubt; inactive means no such curve, though single readings can be large; an effect the other way counts as inactive or inconclusive. Potency means the concentration at half of the fitted maximal effect.

SMILES	SNCA viab count	3T3 cytotox	SNCA expr inhib	hNpr1 antagonist	HEK293 tox	Luciferase inh	NPR1 antag cnf	NPR2 antag	FLuc inh counter	GloSensor cGMP
O=C(c1ccc[nH]1)N1CCN(C(=O)c2nnn3c2COC(c2ccc(Cl)cc2)C3)CC1 (stereo not given)	-0.6%	-10.6%	-7.2%	-1.9%	-19.2%	i	.	.	.	.
CCCCCN(CCC(=O)NCc1ccc2c(c1)OCO2)C(=O)c1cc(C)oc1C	0.0%	31.6µM*	-26.2%	12.6µM*	?	i	?	?	2.4%	1.1%
COc1ccc(C(=O)NC2CCN(c3cc(-c4ccc(F)cc4)[nH]n3)C2)cc1 (stereo not given)	-21.4%	?	26.1%	-13.5%	?	i	.	.	.	.
O=C(N[C@H]1CO[C@H]2[C@@H]1OC[C@@H]2Nc1nccc(-c2ccc(-c3ccccc3)cc2)n1)C1CCCCC1	-16.4%	?	-7.7%	?	?	i	27.3µM*	?	0.8%	21.7µM*
COc1ccc(-c2noc(-c3cccnc3N3CCN(c4ccc(OC)cc4)CC3)n2)cc1	17.0%	.	18.0%	.	.	.	.	.	.	.
O=C1CC2(CCN(C(=O)C3CCCN(C(=O)C4CCCC4)C3)CC2)Oc2ccccc2N1 (stereo not given)	-3.8%	-20.2%	7.4%	.	-19.5%	.	.	.	.	.
Cc1noc2c(NCCN3CCOCC3)cc(-c3cccc(C(F)(F)F)c3)nc12	5.7%[87.6 µM]	?	-2.5%[87.6 µM]	0.3%[70.6 µM]	?	i	.	.	.	.
O=S(=O)(c1ccc2c(c1)CCC2)N1CCCC(Cn2c(C3CC3)nc3cccnc32)C1 (stereo not given)	0.7%	4.7%	3.9%	0.4%	-4.2%	i	.	.	.	.
COc1ccc(CC(=O)NCc2cc(C)cc3c(C)c(C)[nH]c23)c(OC)c1	?	?	29.9%	-21.3%	?	i	.	.	.	.
COc1ccc(CN2CC3(CCN(C(=O)c4cn[nH]c4-c4ccc(F)cc4)CC3)C2=O)cc1	-22.6%	?	-11.9%	11.2µM*	28.2µM*	i	13.7µM*	19.3µM*	-4.3%	12.2µM*
COc1ccccc1CCNC(=O)c1cc2ccccn2n1	2.7%	.	195.1%	.	.	.	.	.	.	.
COc1cc(OC)cc(C(=O)N2CCC(Cc3nc(-c4ccc(F)cc4)no3)CC2)c1	-6.2%	?	?	12.6µM*	31.6µM*	i	15.3µM*	21.7µM*	0.1%	15.3µM*
O=C(c1cc2n(n1)CC(c1ccc(Cl)cc1)OC2)N1CCN(c2ccc(Cl)cc2)CC1 (stereo not given)	1.4%	?	-9.2%	12.6µM*	31.6µM*	i	?	?	0.1%	?
O=C(c1ccc(F)c(F)c1)N1CCN(C(=O)c2nnn3c2COC(c2ccc(Cl)cc2)C3)CC1 (stereo not given)	0.8%	?	-19.5%	12.6µM*	-46.0%	i	21.7µM*	21.7µM*	7.7%	19.3µM*
Cc1cccc2nc(C(=O)N3CCCC(c4[nH]ncc4-c4ccccc4)C3)cn12 (stereo not given)	-31.7%	?	-4.2%	?	?	i	?	?	-2.4%	7.7%
Cc1ccc(C(=O)N2CCN(C(=O)c3cccc(-c4ccccn4)c3)CC2)cc1	-8.4%[12.5 µM]	-24.7%	?	.	?	.	.	.	.	.
Cc1cc(F)cc(CN2CCc3nc(C(=O)NCC4CC4)oc3CC2)c1	3.5%[87.6 µM]	?	-24.8%[87.6 µM]	22.4µM*	?	i	31.4µM*	28µM*	3.7%[86.2 µM]	28µM*
COc1ccccc1-c1cnc(Nc2ccccc2)c2c1CCO2	3.6%[87.6 µM]	?	37.1%[87.6 µM]	-22.8%[70.6 µM]	?	i	.	.	.	.
OC(c1cccc(C(F)(F)F)c1)c1nc(Nc2ccc3c(c2)OCO3)n[nH]1 (stereo not given)	-1.0%[87.6 µM]	?	-0.8%[87.6 µM]	?	?	i	?	?	-13.7%[86.2 µM]	?
COc1cc(N2CCC(CO)(Cc3ccccc3C(F)(F)F)CC2)ncn1	-23.8%	?	?	11.2µM*	?	i	19.3µM*	19.3µM*	-1.8%	15.3µM*
CC(C)CCN1CCc2nc(C(=O)Nc3ccc(Cl)cc3)oc2CC1	-3.7%[87.6 µM]	?	15.3%[87.6 µM]	?	?	?	.	.	.	.
COc1cccc(CN2C[C@H]3[C@H](C2)[S+](=O)([O-])C(C)(C)C(=O)N3Cc2ccccc2)c1	13.1%[87.6 µM]	?	1.4%[87.6 µM]	-8.1%[70.6 µM]	?	i	.	.	.	.
CN(C)CCN1CCN(c2cccc(Cl)c2)C1=O	-10.1%[23.9 µM]	.	-3.2%[25.6 µM]	.	.	.	.	.	.	.
O=C(C1CC(=O)N(c2n[nH]c3ccccc23)C1)N1CCC(c2noc3cc(F)ccc23)CC1 (stereo not given)	-27.1%	14.1µM*	?	?	12.6µM*	i	27.3µM*	?	-3.1%	27.3µM*
CCCc1cc(C(=O)N2CCC(=O)N(Cc3ccccc3)C(CC)C2)ccn1 (stereo not given)	0.4%	?	-26.5%	11.2µM*	?	i	9.68µM*	12.2µM*	-1.6%	10.9µM*
COc1ccc(-n2nc3n(c2=O)CCN(Cc2cccn2C)C3)cc1	-26.8%	-24.5%	111.5%	.	?	.	?	?	?	?
CC(C)NC(=O)c1cc(C(C)(C)C)nc2c1cnn2C	2.5%[87.6 µM]	?	50.6%[87.6 µM]	.	-9.2%[172 µM]	.	.	.	.	.
O=C(CCCc1ccccc1)N1CCC([C@@H]2CNC[C@H]2CO)CC1	-1.3%[12.5 µM]	-4.0%	108.1%	8.1%	-6.0%	i	.	.	.	.
